Test results published in PubChem BioAssay AID488969 (Vanderbilt High Throughput Screening Facility, 2010).
Whole data set: some 110,000 compounds, median “z-score” near -0.1, cut for the highest 2% near 2. Only a selection was taken, and the highest values are over-represented in it overall. The source made the active and inactive calls.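 The calls were made as follows: active = z-score in the third read window above 3 or below -3; inactive = the rest.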

biological target: Metabotropic glutamate receptor 8 (Rattus norvegicus) (UniProt P70579); assay: mGluR8 Gi/Go-coupled signaling modulation – cell-based, rat, thallium flux, HTS, primary screen (AID 488969); settings: HEK293 rat mGluR8, GIRK (G protein-gated inwardly rectifying potassium channel) thallium flux, FluoZin2; at 10 µM; stronger effect = higher value; submaximal glutamate (EC20) added with thallium
Sequence (P70579 whole entry, looked up): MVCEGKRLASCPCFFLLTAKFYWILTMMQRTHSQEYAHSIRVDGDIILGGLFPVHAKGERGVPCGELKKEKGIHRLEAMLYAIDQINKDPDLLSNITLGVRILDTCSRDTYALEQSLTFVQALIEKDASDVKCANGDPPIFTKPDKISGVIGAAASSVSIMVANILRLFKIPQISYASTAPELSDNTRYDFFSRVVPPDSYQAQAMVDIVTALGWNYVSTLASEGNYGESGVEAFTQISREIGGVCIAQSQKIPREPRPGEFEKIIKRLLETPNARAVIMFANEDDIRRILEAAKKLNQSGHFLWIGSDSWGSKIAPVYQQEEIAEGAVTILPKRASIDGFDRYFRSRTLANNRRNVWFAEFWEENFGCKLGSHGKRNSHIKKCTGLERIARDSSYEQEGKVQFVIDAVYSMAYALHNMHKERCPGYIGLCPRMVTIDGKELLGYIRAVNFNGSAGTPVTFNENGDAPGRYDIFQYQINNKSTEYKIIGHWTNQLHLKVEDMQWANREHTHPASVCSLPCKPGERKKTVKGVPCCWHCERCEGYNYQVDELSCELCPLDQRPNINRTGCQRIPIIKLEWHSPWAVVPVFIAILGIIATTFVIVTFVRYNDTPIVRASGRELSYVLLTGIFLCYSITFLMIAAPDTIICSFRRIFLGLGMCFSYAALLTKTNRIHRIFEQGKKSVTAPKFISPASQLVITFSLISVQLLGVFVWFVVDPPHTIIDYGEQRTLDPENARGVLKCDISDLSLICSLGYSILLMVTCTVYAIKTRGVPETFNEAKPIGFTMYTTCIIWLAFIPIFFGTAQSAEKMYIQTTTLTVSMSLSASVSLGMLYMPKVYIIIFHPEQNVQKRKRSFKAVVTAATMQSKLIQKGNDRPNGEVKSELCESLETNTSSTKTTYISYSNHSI

For COc1ccc(OCC(=O)NC(=S)N2CCCc3ccccc32)cc1, which z-score is on record?
The z-score was 1.72.

CCn1c(-c2ccc(C)cc2)n[nH]c1=S was tested. Which z-score did it give?
Its z-score is -0.192.

CC(C)(C)c1ccc(S(=O)(=O)NCC(=O)N2CCN(C(=O)c3ccco3)CC2)cc1 was tested. Which z-score did it give?
The z-score was -0.0781.

For CCCCNc1ccc2nsnc2c1[N+](=O)[O-], which z-score is on record?
The z-score was -0.137.

For CCCc1nc(SCC(=O)N2CCN(c3ccccc3)CC2)c2c(=O)n(C)c(=O)n(C)c2n1, which z-score is on record?
Its z-score is 2.39.

With CNC(=S)N/N=C(\C)c1ccc(N2CCOCC2)cc1 as the compound, how does the z-score read?
The z-score was 0.456.

With CCOc1cc(CNCc2ccccn2)ccc1OCC(=O)NC1CCCCC1 as the compound, how does the z-score read?
Its z-score is -0.535.

How did the z-score turn out when COC(=O)NNC(=O)c1ccc(Cl)cc1Cl was run?
Its z-score is -0.27.

With CCOC(=O)c1c(C)n(C)c2ccc(O)c(CN3CCN(C)CC3)c12 as the compound, how does the z-score read?
Its z-score is 0.0797.

Which z-score does the source give for CCOC(=O)c1cnc2c(C#N)c(C)nn2c1C here?
Its z-score is 0.0622.

For CCC(NC(=O)Cn1cnc2c(=O)n(C)c(=O)n(C)c21)c1ccccc1 (centres undefined), which z-score is on record?
Its z-score is 0.0869.

Which z-score does the source give for Cc1ccc(-c2nn(CCC#N)cc2C=C(C#N)C#N)cc1 here?
Its z-score is 0.287.

Which z-score does the source give for CC(=O)Nc1ccc(NC(=O)CSc2nccn2Cc2ccccc2)cc1 here?
Its z-score is 2.89.

Which z-score does the source give for O=C(/C=C/c1ccccc1Cl)NCc1ccco1 here?
The z-score was -0.133.

With COC(=O)c1cc(C#N)c(N(C)Cc2ccccc2)nc1C as the compound, how does the z-score read?
Its z-score is -0.154.

How did the z-score turn out when c1ccc2c(Nc3nnc(-c4ccncc4)s3)cccc2c1 was run?
The z-score was 4.07 (active).

For S=c1[nH]nc(C2CCCCC2)n1/N=C/C(Cl)=C\c1ccccc1, which z-score is on record?
The z-score was -0.0746.

With C1=C(CCNc2nnnn2-c2ccccc2)CCCC1 as the compound, how does the z-score read?
Its z-score is -0.26.

Which z-score does the source give for CCCCc1ccc(NC(=S)Nc2cccnc2)cc1 here?
The z-score was 2.66.

With c1ccc(C(c2ccccc2)N2CCN(c3nc4ccccc4n4cnnc34)CC2)cc1 as the compound, how does the z-score read?
Its z-score is -0.222.

CCN(CC)CCCNC(=O)C1c2ccccc2Oc2ccccc21 was tested. Which z-score did it give?
The z-score was 0.199.

For Cc1csc(NC(=O)Nc2cccc(Cl)c2)n1, which z-score is on record?
Its z-score is 0.398.

For CSc1ccc(/C=c2\s/c(=C\C(=O)C(C)(C)C)n(CC(=O)NCCC3=CCCCC3)c2=O)cc1, which z-score is on record?
The z-score was -0.0802.

How did the z-score turn out when COC(=O)c1ccccc1NC(=O)C1CC(=O)N(c2ccc(C)cc2)C1 (centres undefined) was run?
Its z-score is -0.265.

With Cc1csc(NC(=O)CSc2nc3ccccc3s2)n1 as the compound, how does the z-score read?
The z-score was -0.293.

Cc1cc(C(=O)COc2nncc3ccccc23)c(C)n1C was tested. Which z-score did it give?
Its z-score is 0.0547.

Which z-score does the source give for O=C1NC(=O)C2(COC(c3cccnc3)OC2)S1 (centres undefined) here?
Its z-score is 2.49.

With CCc1nc(N)c(C#N)c(-c2cccc3ccccc23)c1C as the compound, how does the z-score read?
Its z-score is 0.197.

Which z-score does the source give for CCc1ccc(OCC(=O)NNC(=O)CSc2ncnc3sc(C)c(C)c23)cc1 here?
The z-score was 0.487.

With CC1(C)CC(=O)c2cc(C(=O)NCc3ccco3)c(=O)n(-c3ccc(Cl)cc3)c2C1 as the compound, how does the z-score read?
The z-score was -0.635.

Which z-score does the source give for O=C(CCn1c(=O)oc2ccccc21)N(Cc1ccccc1)c1ccccn1 here?
The z-score was 0.207.

CC(C(=O)Nc1ccc([N+](=O)[O-])cc1)N1CCN(C/C=C/c2ccccc2)CC1 (centres undefined) was tested. Which z-score did it give?
The z-score was -0.146.

CSc1ccccc1NC(=O)Nc1ccccc1 was tested. Which z-score did it give?
The z-score was 0.531.

For CN1CCN(CC(=O)N2c3ccccc3C(C)(c3ccc(Cl)cc3)CC2(C)C)CC1 (centres undefined), which z-score is on record?
Its z-score is 3.21 (active).

Cc1sc(NC(=O)c2ccc(Br)s2)c(C(N)=O)c1C was tested. Which z-score did it give?
The z-score was 0.0217.

CC(=O)N1CN(C2CC(C)(C)NC(C)(C)C2)Cc2c1sc1c2CCCC1 was tested. Which z-score did it give?
Its z-score is 0.426.

How did the z-score turn out when COc1cccc(NC(=S)N/N=C2\CC(C)(C)Oc3ccc(O)cc32)c1 was run?
Its z-score is -0.0142.

How did the z-score turn out when CC(=O)c1c(C)nc2ccccc2c1N was run?
Its z-score is 0.205.

For Cc1cccc(/C=c2\s/c(=C\C(=O)C(C)(C)C)[nH]c2=O)c1, which z-score is on record?
Its z-score is 9.35 (active).

Which z-score does the source give for S=c1[nH]ccn1-c1cccc(Cl)c1 here?
Its z-score is 2.29.

Which z-score does the source give for CCOC(=O)c1ccc(NC(=S)N2CCSC2c2ccc(Br)cc2)cc1 (centres undefined) here?
Its z-score is 0.308.

CCc1ccc2nc(NC(=O)c3cc(C)on3)sc2c1 was tested. Which z-score did it give?
The z-score was 10.1 (active).

For CC(C)=NNc1nc(-c2ccccc2)cs1, which z-score is on record?
Its z-score is -0.203.

For CCSc1nnc(NC(=O)NC(CC)(C(F)(F)F)C(F)(F)F)s1, which z-score is on record?
The z-score was 3.86 (active).

Which z-score does the source give for CCC1Cc2c(nc3c4c(nc(N5CCOCC5)c(C#N)c24)NC(C)=N3)O1 (centres undefined) here?
The z-score was -0.387.

O=C(NC(=S)Nc1ccc(CN2CCOCC2)cc1)c1cccc([N+](=O)[O-])c1 was tested. Which z-score did it give?
Its z-score is 2.19.

Cc1[nH]nc2c1C(c1ccccc1F)NC2=O (centres undefined) was tested. Which z-score did it give?
The z-score was 2.74.

Which z-score does the source give for COc1ccc(/C=C2\NC(=S)N(CC3CCCO3)C2=O)c(OC)c1C (centres undefined) here?
The z-score was 2.32.

For CCCCCn1ccc(=N)cc1, which z-score is on record?
The z-score was 1.99.

COc1ccc(Cn2nnnc2C(c2ccncc2)N2CCOCC2)cc1 (centres undefined) was tested. Which z-score did it give?
The z-score was 0.39.

With Nc1ccc(Cl)c(-c2nc3ncccc3o2)c1 as the compound, how does the z-score read?
The z-score was 0.714.

How did the z-score turn out when COc1ccccc1Nc1nnc(SCC(=O)NC(=O)Nc2ccc3c(c2)OCCO3)s1 was run?
The z-score was -0.138.

COCCCNS(=O)(=O)c1ccc(SC)cc1 was tested. Which z-score did it give?
The z-score was -0.232.

For CCn1c(Cc2ccc(OC)cc2)nnc1SCC(=O)N1CCN(c2ccccc2)CC1, which z-score is on record?
The z-score was 0.352.

Which z-score does the source give for COc1ccc(C2CC(=O)C=C(NCCC(C)C)C2)cc1 (centres undefined) here?
Its z-score is 0.226.

For COCCn1c(C)cc(C2=NNC(=Nc3ccccc3)SC2)c1C, which z-score is on record?
The z-score was -0.413.

With COc1ccc(C2C3=C(CC(C)(C)CC3=O)Nc3cc4c(cc32)OCO4)cc1 (centres undefined) as the compound, how does the z-score read?
The z-score was -0.138.

CC(C)c1ccc(-n2cccc2/C=C2/C(=N)N3C=CSC3=NC2=O)cc1 was tested. Which z-score did it give?
The z-score was 2.17.

How did the z-score turn out when COc1ccc(OCC(=O)NC(=S)Nc2ccc(N3CCOCC3)c(Cl)c2)cc1 was run?
Its z-score is 2.19.

For Clc1ccc(/C=N/Nc2nnc(Cl)c3ccccc23)cc1, which z-score is on record?
The z-score was 0.242.

For O=C(CN1C(=O)c2ccccc2C1=O)N1CCN(c2ccccn2)CC1, which z-score is on record?
The z-score was -0.293.

Which z-score does the source give for CCN(CC)C(=O)C1CC(=O)OC12CCCCC2 (centres undefined) here?
The z-score was -0.477.

For O=C(Cc1cccs1)Nc1nc2c(ccc3ccccc32)s1, which z-score is on record?
Its z-score is 0.34.

Which z-score does the source give for COc1cc(C=O)ccc1OS(=O)(=O)c1ccccc1[N+](=O)[O-] here?
Its z-score is -0.429.

With COc1cc(OC)cc(C(=O)NCc2nc(-c3ccccc3)no2)c1 as the compound, how does the z-score read?
Its z-score is -0.942.

CCS/C(N)=N/N=C/c1cc(C)ccc1O was tested. Which z-score did it give?
The z-score was -0.389.

Which z-score does the source give for Cc1cc(C)c2nc(NC(=O)c3cccc(S(=O)(=O)N4CCc5ccccc54)c3)sc2c1 here?
Its z-score is -0.315.

For O=C(COC(=O)c1cn(-c2ccccc2)nc1-c1ccc(F)cc1)Nc1ncc(Cl)cc1Cl, which z-score is on record?
Its z-score is 0.0446.

For CCCCCOc1ccc(C(=O)C(c2ccccc2)N2CCOCC2)cc1 (centres undefined), which z-score is on record?
The z-score was 0.204.
